Several values for one entry are separate records, joined by “and”; a condition that tells them apart may be missing. Identical values can stand only once. Records with an inconclusive call do not appear. A call without a number means that no potency is given here. Some compounds were tested as several samples or in several runs, with calls that do not always agree. Activity calls are given as the source filed them. Unless noted, calls come from the whole dose curve; as a rule, active = well fitted curve in the direction sought with a large enough effect in the repeat runs; inconclusive = weak or mixed curves; inactive = no such curve, though single readings can be large; an effect the other way counts as inactive or inconclusive.
Columns and labels:
[1] = qHTS assay for small molecules that induce genotoxicity in human embryonic kidney cells expressing luciferase-tagged ATAD5 (AID 651632); note: nearly all actives have a fitted effect of over 15% in size; note: potency is the fitted concentration of half-maximal effect
In short: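 ATAD5-luc HEK293T, 2,000 cells/well; cpd or DMSO pin-transferred; 16 hr, 37C/5% CO2; Amplite 30 min RT; luminescence.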

[2] = qHTS assay for small molecule agonists of the p53 signaling pathway - cell viability (AID 651633; calls by dose curve; note: nearly all actives have a fitted effect of over 30% in size; note: potency is the fitted concentration of half-maximal effect)
In short: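 p53RE-bla cells, seeded at 4,000 per well and rested 5 h at 37 C/5% CO2, received compounds in DMSO for 16 h at 37 C. CellTiter-Glo was then added, and luminescence was read after 30 min at room temperature to gauge cytotoxicity.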

[3] = qHTS assay for small molecules that induce genotoxicity in human embryonic kidney cells expressing luciferase-tagged ATAD5 - cell viability (AID 651634; calls by dose curve; note: nearly all actives have a fitted effect of over 25% in size; note: potency is the fitted concentration of half-maximal effect)
In short: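 Fluorescence from CellTiter-Fluor, reporting protease activity within live cells, served as the viability read-out. HEK293T cells carrying luciferase-tagged ATAD5 had been treated with compound for 15.5 hr at 37C.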

[4] = qHTS assay for small molecule disruptors of the mitochondrial membrane potential - cell viability (AID 720634; calls by dose curve; note: nearly all actives have a fitted effect of over 20% in size; note: potency is the fitted concentration of half-maximal effect)
In short: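 Cells: HepG2, 2,000/well, attached overnight. Compound 1 hr, 37 C/5% CO2. +m-MPI dye, +CellTiter-Glo 30 min RT. Readout: luminescence (ATP).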

[5] = qHTS assay for small molecule disruptors of the mitochondrial membrane potential (AID 720635); note: potency is the fitted concentration of half-maximal effect
In short: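 HepG2 cells (2,000/well) attached overnight at 37C, then took compound for 1 hr at 37C, 5% CO2. Mito-MPS dye was added for 30 min; fluorescence was read at 490/535 nm (monomers) and 540/590 nm (aggregates).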

[6] = qHTS assay to test for compound auto fluorescence at 590 nm (red) in HepG2 cells (AID 720674)
In short: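 Compound auto-fluorescence is scored relative to Rose Bengal sodium, measured at 540/590 nm in live HepG2 cultures after 1 hr compound contact (37 C, 5% CO2).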

[7] = qHTS assay to test for compound auto fluorescence at 535 nm (green) in HepG2 cells (AID 720675)
[8] = qHTS assay to test for compound auto fluorescence at 460 nm (blue) in HEK293 cells (AID 720678)
In short: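 Blue read-out at excitation 405 nm and emission 460 nm follows overnight compound exposure of HEK293 cells at 37C in 5% CO2. Activity is given as auto fluorescence equivalency to triamterene.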

[9] = qHTS assay to test for compound auto fluorescence at 590 nm (red) in HEK293 cells (AID 720679)
In short: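 Red channel, Ex/Em 540/590nm; signal expressed as equivalency to Rose Bengal sodium. HEK293, 2,000 cells/well, 10% dialyzed FBS; 23 nL compound pinned after 4-5 hr attachment; overnight 37C/5% CO2 before reading.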

[10] = qHTS assay to test for compound auto fluorescence at 535 nm (green) in HEK293 cells (AID 720680)
[11] = qHTS assay to test for compound auto fluorescence at 460 nm (blue) in HEK293 cell free culture (AID 720681)
In short: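 Test compounds were pinned into cell-free culture medium (DMEM with 10% FBS) and fluorescence was read directly at Ex/Em 405/460 nm. Signals were expressed as fluorescence equivalents of triamterene, with DMSO vehicle as control.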

[12] = qHTS assay to test for compound auto fluorescence at 535 nm (green) in HEK293 cell free culture (AID 720682)
In short: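 Read-out: 485/535 nm fluorescence intensity, calibrated against fluorescein. Medium only (DMEM + 10% FBS, no cells); test compound or DMSO vehicle added by pintool before plate reading.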

[13] = qHTS assay to test for compound auto fluorescence at 590 nm (red) in HEK293 cell free culture (AID 720683)
In short: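 Tox21 10K library compounds were pinned into cell-free DMEM with 10% FBS and fluorescence was read at excitation 540 nm. Activity is expressed as Rose Bengal sodium equivalency.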

[14] = qHTS assay to test for compound auto fluorescence at 590 nm (red) in HepG2 cell free culture (AID 720684)
In short: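 Measured in medium alone (MEM containing 10% FBS) following pintool addition of compound; emission at 590 nm with 540 nm excitation, referenced to Rose Bengal sodium.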

[15] = qHTS assay to test for compound auto fluorescence at 460 nm (blue) in HepG2 cell free culture (AID 720685)
In short: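 Compound (23 nL) or DMSO pinned into cell-free MEM with 10% FBS; blue fluorescence read at 405/460 nm excitation/emission, expressed as auto-fluorescence equivalency to triamterene.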

[16] = qHTS assay to test for compound auto fluorescence at 535 nm (green) in HepG2 cell free culture (AID 720686)
[17] = qHTS assay to test for compound auto fluorescence at 460 nm (blue) in HepG2 cells (AID 720687)
In short: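 Cells (2,000/well in MEM with 10% FBS) attached overnight at 37 C, then were exposed to compound or DMSO for 1 hr at 37 C, 5% CO2. Fluorescence read at Ex/Em 405/460 nm, expressed as triamterene-equivalent signal.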

[18] = target: Glucocorticoid receptor (Homo sapiens) (UniProt P04150); experiment: qHTS assay to identify small molecule agonists of the glucocorticoid receptor (GR) signaling pathway (AID 720691; active = well fitted activation curve with a large enough effect in the signal ratio in the repeat runs, not every such curve was filed as active; the % refers to the signal ratio)
In short: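 Fluorescence intensity from LiveBLAzer B/G FRET substrate (2 h, room temperature) reports beta-lactamase expression driven by the glucocorticoid response element in GR-bla HeLa cells after 18 h compound exposure at 37 C.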

[19] = target: Glucocorticoid receptor (Homo sapiens) (UniProt P04150); experiment: qHTS assay to identify small molecule antagonists of the glucocorticoid receptor (GR) signaling pathway (AID 720692; active = well fitted inhibition curve with a large enough effect in the signal ratio in the repeat runs, not every such curve was filed as active; the % refers to the signal ratio; note: potency is the fitted concentration of half-maximal effect)
In short: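 HeLa GR-bla cells; cmpd + dex 5 nM final, 18 h 37 C; LiveBLAzer B/G FRET substrate 2 h RT; fluorescence intensity read. Antagonist mode, qHTS.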

[20] = qHTS assay for small molecule agonists of the p53 signaling pathway (AID 651631; calls by dose curve; note: nearly all actives have a fitted effect of over 15% in size; note: potency is the fitted concentration of half-maximal effect)
In short: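 HCT-116 cells carrying a stable p53 response element–beta-lactamase reporter were plated, rested 5 h at 37 °C, then exposed to compound in DMSO for 16 h at 37 °C; reporter activity was read as FRET substrate fluorescence after 2 h at room temperature.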

Sequence of Glucocorticoid receptor (Homo sapiens) (P04150 whole entry, looked up): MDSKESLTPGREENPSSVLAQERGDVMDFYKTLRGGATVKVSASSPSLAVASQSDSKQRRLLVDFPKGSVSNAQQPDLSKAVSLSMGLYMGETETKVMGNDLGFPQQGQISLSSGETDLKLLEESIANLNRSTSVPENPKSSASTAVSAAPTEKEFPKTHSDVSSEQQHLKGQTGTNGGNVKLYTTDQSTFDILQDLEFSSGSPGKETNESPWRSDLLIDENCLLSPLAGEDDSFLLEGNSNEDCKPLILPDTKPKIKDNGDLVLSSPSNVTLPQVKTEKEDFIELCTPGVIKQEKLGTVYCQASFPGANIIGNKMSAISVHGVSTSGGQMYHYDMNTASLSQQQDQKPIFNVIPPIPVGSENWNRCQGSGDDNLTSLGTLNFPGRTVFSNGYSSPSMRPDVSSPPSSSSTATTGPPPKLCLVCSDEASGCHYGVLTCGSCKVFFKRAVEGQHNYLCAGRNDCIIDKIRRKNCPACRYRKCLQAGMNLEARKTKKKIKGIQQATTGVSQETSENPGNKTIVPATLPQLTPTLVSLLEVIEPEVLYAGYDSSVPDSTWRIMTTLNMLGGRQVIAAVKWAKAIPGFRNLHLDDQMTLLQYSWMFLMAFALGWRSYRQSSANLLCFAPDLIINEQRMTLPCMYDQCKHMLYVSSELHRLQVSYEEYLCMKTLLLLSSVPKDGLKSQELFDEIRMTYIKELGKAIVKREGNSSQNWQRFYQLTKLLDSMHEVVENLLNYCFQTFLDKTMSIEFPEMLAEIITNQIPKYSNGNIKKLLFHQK

Compound	Potency [1]	Potency [2]	Potency [3]	Potency [4]	Potency [5]	Potency [6]	Potency [7]	Potency [8]	Potency [9]	Potency [10]	Potency [11]	Potency [12]	Potency [13]	Potency [14]	Potency [15]	Potency [16]	Potency [17]	Potency [18]	Potency [19]	Potency [20]
CCCCCCCCCCCC(=O)OCC(C)OC(=O)CCCCC(=O)O (centres undefined)	inactive	inactive	inactive	inactive	inactive	inactive	inactive	inactive	inactive	inactive	inactive	inactive	inactive	inactive	inactive	inactive	inactive	inactive	–	–
CC(N=C(NC#N)Nc1ccncc1)C(C)(C)C (centres undefined)	inactive	inactive	inactive	inactive	inactive	inactive	inactive	inactive	inactive	inactive	inactive	inactive	inactive	inactive	inactive	inactive	inactive	inactive	inactive	–
Oc1ccccc1O	inactive	43.8 µM (active) and 30.6 µM (active)	inactive	inactive	inactive	inactive	inactive	inactive	inactive	inactive	inactive	inactive	inactive	inactive	–	–	inactive	inactive	–	–
CC1(C)[C@@H](O)CC[C@]2(C)[C@H]3C(=O)C=C4[C@@H]5C[C@@](C)(C(=O)O)CC[C@]5(C)CC[C@@]4(C)[C@]3(C)CC[C@@H]12	inactive	23.7 µM (active) and inactive	inactive	inactive	23.7 µM (active) and 67.8 µM (active)	inactive	inactive	inactive	inactive	inactive	inactive	inactive	inactive	inactive	inactive	inactive	inactive	–	23.9 µM (active) and 21.3 µM (active) and 43.2 µM (active)	–
Cc1cccc(C(=O)O)c1O	inactive	inactive	inactive	inactive	inactive	inactive	inactive	inactive	inactive	inactive	inactive	inactive	inactive	inactive	inactive	inactive	inactive	inactive	–	–
CNC(=O)c1ccccc1Sc1ccc2c(/C=C/c3ccccn3)n[nH]c2c1	0.237 µM (active)	inactive	–	–	2.37 µM (active)	inactive	inactive	inactive	inactive	inactive	inactive	inactive	inactive	inactive	inactive	inactive	inactive	–	inactive	0.75 µM (active)
COC(C)=O	inactive	inactive	inactive	inactive	inactive	inactive	inactive	inactive	inactive	inactive	inactive	inactive	inactive	inactive	inactive	inactive	inactive	inactive	inactive	–
O=C(O)CN(CCN(CC(=O)O)CC(=O)O)CC(=O)O	–	–	inactive	–	–	inactive	inactive	inactive	inactive	inactive	–	inactive	inactive	inactive	inactive	inactive	inactive	–	–	inactive
C#C[C@]1(OC(C)=O)CC[C@H]2[C@@H]3CCC4=C/C(=N/O)CC[C@@H]4[C@H]3CC[C@@]21CC	inactive	–	18.8 µM (active)	10.6 µM (active)	13.3 µM (active)	inactive	inactive	inactive	inactive	inactive	inactive	inactive	inactive	inactive	inactive	–	inactive	–	–	33.5 µM (active)

From PubChem BioAssay (Tox21)
